NR1D1 modulator: modulates human Rev-erb alpha binding to DNA; P20393; Rev-erbα–FITC-DNA binding, fluorescence polarization, 90 min; activity, % at 10 µM; actives 0.79% (n = 370,000); AID 1259318;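 active = activity above about 14%, limit read from the data; passing the limit was not always enough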;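 note: 0% = DMSO wells with 35 nM protein and 100% = DMSO wells with 750 nM protein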
ssDAF-12 act: S. stercoralis DAF-12 activation, primary screen. HEK293 ssDAF-12/GRIP1 lit1-tk-luc reporter, luminescence; % of 3 µM dafachronic acid response. activation, % at 6.8 µM. actives 1% (n = 370,000). AID 652126;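 active = activation above the mean over all tested compounds plus 3 SD, cut at about 0.9% in these data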;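 note: 0% = DMSO-only wells and 100% = 3 µM delta7-dafachronic acid wells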
hgDAF-12 ag: agonists of H. glycines DAF-12 nuclear receptor. HEK293 GAL4-hgDAF12 UAS-luciferase reporter, agonist luminescence; normalized to butyrate control. AID 687014. actives 1.8% (n = 370,000). activation, % at 6.8 µM;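 active = activation above a cutoff set at the mean of all screened compounds plus 3 SD, cut at about 10% in these data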;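 note: 0% = DMSO wells and 100% = sodium butyrate wells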
hcDAF-12 act: activators of H. contortus DAF-12 nuclear receptor; AID 652067; HEK293 hcDAF-12 lit1-tk-luc reporter, luminescence; 0% DMSO, 100% Δ7-dafachronic acid; activation, % at 6.8 µM; actives 1.4% (n = 370,000);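 active = activation above the mean of all tested compounds plus 3 SD, cut at about 5.5% in these data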;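 note: 100% = response to 3 µM Δ7-dafachronic acid high control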
DAX1 inh-1: DAX1 (NR0B1) inhibition, primary screen | HEK293T StAR-luciferase reporter, SF-1/DAX-1 repression relief | inhibition, % at 6.8 µM | actives 1.1% (n = 370,000);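 active = inhibition above the mean over all tested compounds plus 3 SD, cut at about 3.6% in these data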;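 note: 0% = DAX-1 cells with DMSO and 100% = cells lacking DAX-1 with DMSO; higher inhibition means more luminescence from relief of DAX-1 repression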
DAX1 inh-2: inhibitors of human orphan nuclear receptor DAX1 (NR0B1); P51843; inhibition, % at 6.75 µM; actives 0.99% (n = 340,000); HEK293 Gal4-DAX1 luciferase reporter, luminescence;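 active = inhibition above the mean over all tested compounds plus 3 SD, cut at about 4.2% in these data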;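 note: 0% = DAX1-transfected cells with DMSO and 100% = empty-vector control cells with DMSO; inhibition shows as a rise in luminescence from relieved DAX1 repression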
Target sequence (P51843 207-470 limits assumed): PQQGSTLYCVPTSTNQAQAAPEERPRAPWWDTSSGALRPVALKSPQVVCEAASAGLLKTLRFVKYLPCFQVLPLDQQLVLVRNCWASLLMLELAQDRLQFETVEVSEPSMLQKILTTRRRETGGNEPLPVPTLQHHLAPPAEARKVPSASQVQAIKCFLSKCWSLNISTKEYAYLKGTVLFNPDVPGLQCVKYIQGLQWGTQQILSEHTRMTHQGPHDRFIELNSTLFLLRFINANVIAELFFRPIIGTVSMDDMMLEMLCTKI
LXR ag: counter-screen for hcDAF-12 agonists: agonists of human LXR-beta. HEK293 Gal4-LXR tk-luc reporter, luminescence, 24 h; normalized: DMSO 0%, positive control 100%. shares compounds with hcDAF-12 act. activation, % at 6.8 µM. 3,400 tested, under 10 active;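 active = mean percent activation of the reporter above a cutoff set as the average over tested compounds plus their standard deviation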
hcDAF12 ag: hcDAF-12 agonism, confirmation assay; shares compounds with hcDAF-12 act; AID 743032; actives 61% (n = 3,400); HEK293 hcDAF-12 lit1-tk-luc reporter, luminescence; % of Δ7-dafachronic acid response; activation, % at 6.8 µM;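 active = mean activation across triplicate tests above the threshold derived from the earlier primary screen, cut at about 5.5% in these data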;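 note: 0% = DMSO only wells and 100% = 3 µM Δ7-dafachronic acid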
Starred values were filed as active, the others as inactive; x = no result given. Sampled rows, rich in hits. Any-hit rate of the full collection: about 4.8%.

SMILES	NR1D1 modulator	ssDAF-12 act	hgDAF-12 ag	hcDAF-12 act	DAX1 inh-1	DAX1 inh-2	LXR ag	hcDAF12 ag
O=C(NNC(=O)c1ccc(Cl)cc1Cl)c1ccncc1	0	0	2	0	0	-1	x	x
CCOc1ccccc1CN1CCN(Cc2cc3ccccc3[nH]2)CC1CCO (stereo not given)	1	0	0	7.0*	0	0	0	3
COC(=O)C1CN(Cc2ccc(OC)cc2)CCS(=O)(=O)N1Cc1ccc(C(F)(F)F)cc1 (stereo not given)	8	-2	-4	-3	-2	x	x	x
COc1ccc(C(c2c(C)[nH]n(-c3ccccc3)c2=O)c2c(C)[nH]n(-c3ccccc3)c2=O)cc1OC	1	-1	0	7.5*	-1	0	0	1
Cc1cc(C)c(C)c(OCC(=O)O/N=C(\N)c2ccccn2)c1	4	-1	1	-1	0	0	x	x
O=C(c1ccc(-c2nc3ccccc3s2)o1)N1CCN(c2ccccc2O)CC1	-7	0	3	6.8*	0	-1	0	4
O=C(c1cc2cc(F)ccc2[nH]1)N1CCc2ccccc21	12	1.9*	13*	16*	2	5.0*	1	9.2*
CCOc1ccc(NC(=O)CSc2nc3c([nH]c4ccccc43)c(=O)n2C)cc1	-2	0	0	9.8*	1	1	0	6.2*
CCOC(=O)CN1C(=O)[C@]2(OCCC=C[C@H]2C)c2ccccc21	-4	-1	-2	-1	0	x	x	x
COc1ccc(C(=O)CSc2nnc(-c3n[nH]c4c3CCC4)n2N)cc1OC	-1	-1	-10	-2	-1	x	x	x
N#Cc1ccc(-c2nc3ccc(Br)cn3c2Cc2cccc(Cl)c2)cc1	7	-1	7	-1	2	x	x	x
Cc1ccc2nsnc2c1NC(=O)CCl	1	-1	-4	1	-4	0	x	x
O=C(O)c1[nH]c2ccccc2c1C(c1cc(Br)ccc1O)c1c(C(=O)O)[nH]c2ccccc12	-9	1	0	7.1*	0	1	0	3
CCOC(=O)c1ccc(S(=O)(=O)Nc2cc(C(=O)O)ccc2Cl)cc1	8	-1	-2	7.2*	0	1	0	2
Cc1ccc(S(=O)(=O)n2ccc(-c3c(-c4ccc(F)cc4)noc3C)n2)cc1	1	-1	0	-3	-4	x	x	x
O=C(c1ccc(F)cc1)C1CCN(CCCn2c(=O)[nH]c3ccccc32)CC1	-3	-1	-3	-1	1	x	x	x
Oc1ccccc1OCc1nc2ccccc2s1	10	1.4*	11*	7.1*	3	2	1	6.2*
CC1CCc2c(nc3sc4c(c3c2N)CCCC4)C1 (stereo not given)	5	0	21*	7.1*	2	1	1	2
Cc1cc(NC(=O)COC(=O)c2oc3c(Cl)cccc3c2C)no1	-4	0	2	6.8*	0	3	0	3
NNc1nc(-c2ccccc2Cl)nc2sc3c(c12)CCCC3	14	1	9	8.3*	2	2	1	7.7*
CC(=O)c1sc(N/N=C/c2cccc(O)c2)nc1C	-4	0	12*	7.1*	0	0	1	5
N#Cc1cccc(S(=O)(=O)NCCOc2ccccc2F)c1	4	-1	0	-1	0	0	x	x
COc1ccc(-c2cc(C(=O)Nc3cc(OC)c(OC)c(OC)c3)no2)cc1OC	0	x	x	x	x	-1	x	x
COc1ccc(C(=O)/C=C(\Nc2ccc(F)cc2)c2ccc(OC)cc2OC)c(OC)c1	4	-2	-2	0	0	x	x	x
CC1(C)CC(=O)C=C(c2ccccc2F)C1=O	-4	-1	0	0	1	x	x	x
SMILES	NR1D1 modulator	ssDAF-12 act	hgDAF-12 ag	hcDAF-12 act	DAX1 inh-1	DAX1 inh-2	LXR ag	hcDAF12 ag
Cc1ccc2c(c1)c1nnc(SCC(=O)NC3CC3)nc1n2C	-1	-1	4	2	0	0	x	x
Cc1ccc(C(=O)c2c3ccc(C(F)(F)F)cc3[n+]([O-])n2CCC(N)=O)cc1	12	0	1	7.8*	0	1	0	2
c1ccc(-c2ccc(-c3ccccn3)s2)nc1	3	3.8*	13*	15*	2	4.7*	1	13*
CC(C)(C)c1ccc(C(=O)NCCc2ccccc2)cc1	2	1	11*	6.6*	3	-1	2	12*
c1nc(NCC2CCCCO2)c2cc(-c3ccc4c(c3)OCO4)ccc2n1 (stereo not given)	-3	-1	-1	6.9*	x	x	0	2
O=c1c2ccccc2sc2ccccc12	8	-1	2	2	1	2	x	x
Cc1ccc(C(=O)NC(=S)Nc2c(C)ccc3nsnc23)cc1	-1	1.6*	0	7.6*	0	0	0	3
Cc1nnc(SCc2ccc(F)cc2)s1	3	-1	4	-1	0	2	x	x
O=C(NCc1ccco1)C1CCCN(S(=O)(=O)c2cccs2)C1 (stereo not given)	-1	0	2	-2	-1	x	x	x
CCN(CC(=O)NCc1ccc(Cl)cc1)C(=O)c1cnc(Cl)c(Cl)c1	0	-1	4	1	0	0	x	x
COCCn1c(C)cc(C(=O)CSc2nc3ccccc3o2)c1C	-2	0	10	8.4*	2	1	1	4
COc1cccc(-n2c(CN3CCN(c4cccc(C)c4)C(C)C3)nc3ccc([N+](=O)[O-])cc3c2=O)c1 (stereo not given)	-4	-1	2	2	-1	-2	x	x
COC(=O)C1=C(C)N(Cc2ccc(C(F)(F)F)cc2)C(=NCc2ccccc2C(F)(F)F)NC1c1ccc(Cl)cc1 (stereo not given)	6	-1	-1	-1	1	x	x	x
CCC(=O)NNc1nc2c(F)cccc2s1	-1	0	5	7.0*	0	4	0	4
O=C1CCC2(CCCCC2)N1CCCO	2	0	-3	0	-1	x	x	x
CC(=O)Oc1ccc(C(=O)Nc2ccc3c(c2)OCCO3)cc1	4	1	11*	9.1*	3	2	2	8.5*
Cc1cn2c(=O)c3ncn(C4OC(CO)C(O)C4O)c3n(C)c2n1 (stereo not given)	-3	-2	0	-2	0	x	x	x

Screening results from PubChem.
